In PubChem BioAssay (NCI):
Compounds without any hit were thinned out: in the full panel of roughly 83,000, 20% have a hit.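 Cell lines were cultured in 96-well plates, exposed to a single compound concentration, and assessed for percent growth 48 hours later.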 A number with no mark means an inactive call. The source made the active and inactive calls. Rule for the calls: active = growth percent below 10; inactive = the rest.

What was measured:
Assay in all cases: NCI-60 one-dose screen, 48 h (100 = growth as untreated, 0 = no growth, -100 = all killed)
Details in all cases: 10 µM
SK-MEL-2 melanoma = system: SK-MEL-2 melanoma
SN12C renal = system: SN12C renal
UO-31 renal = system: UO-31 renal
TK-10 renal = system: TK-10 renal
ACHN renal = system: ACHN renal
CAKI-1 renal = system: CAKI-1 renal
A498 renal = system: A498 renal
CCRF-CEM leukemia = system: CCRF-CEM leukemia
MOLT-4 leukemia = system: MOLT-4 leukemia
SR leukemia = system: SR leukemia
RPMI-8226 leukemia = system: RPMI-8226 leukemia
OVCAR-8 ovarian = system: OVCAR-8 ovarian
OVCAR-5 ovarian = system: OVCAR-5 ovarian
OVCAR-4 ovarian = system: OVCAR-4 ovarian
SK-OV-3 ovarian = system: SK-OV-3 ovarian
IGROV1 ovarian = system: IGROV1 ovarian
OVCAR-3 ovarian = system: OVCAR-3 ovarian
HS 578T breast = system: HS 578T breast
NCI/ADR-RES ovarian = system: NCI/ADR-RES ovarian

Structure (SMILES)	growth (SK-MEL-2 melanoma)	growth (SN12C renal)	growth (UO-31 renal)	growth (TK-10 renal)	growth (ACHN renal)	growth (CAKI-1 renal)	growth (A498 renal)	growth (CCRF-CEM leukemia)	growth (MOLT-4 leukemia)	growth (SR leukemia)	growth (RPMI-8226 leukemia)	growth (OVCAR-8 ovarian)	growth (OVCAR-5 ovarian) [%]	growth (OVCAR-4 ovarian)	growth (SK-OV-3 ovarian)	growth (IGROV1 ovarian)	growth (OVCAR-3 ovarian)	growth (HS 578T breast)	growth (NCI/ADR-RES ovarian) [%]
CC(C)c1ncc(CO)n1Cc1c(Cl)cccc1Cl	101%	113%	90.1%	95%	99.9%	100%	77.8%	103%	101%	97.4%	97.6%	105%	106	116%	99.5%	100%	105%	104%	110
COc1ccc2c(=O)cc(C(Cl)(Cl)Cl)oc2c1	-75.2% (active)	2.57% (active)	-19.3% (active)	-20.4% (active)	10.6%	-14.5% (active)	-68.5% (active)	-21.2% (active)	-23.9% (active)	-25.6% (active)	-27.2% (active)	-1.14% (active)	16.6	-12.9% (active)	9.34% (active)	-7.04% (active)	-19.7% (active)	-13.9% (active)	10.3
COc1cc(C)c2sc3ccccc3c(=O)c2c1NCCN(C)C	121%	54.2%	32%	61.9%	38.4%	39.7%	55%	22.6%	1.59% (active)	3.64% (active)	33.3%	40.5%	87	72.8%	65.7%	29.3%	87.4%	58.6%	61.9
Cc1cc(C)c(C(=O)OC(C)CNC2CCCCC2)c(C)c1 (stereo not drawn)	95%	100%	68.6%	92%	97.8%	97%	92.1%	89.7%	84.7%	81.6%	92.9%	101%	59.2	101%	96.7%	101%	98.5%	100%	92.3
Cc1cc(OI)c(C(C)C)cc1-c1cc(C(C)C)c(OI)cc1C	80.7%	101%	83.5%	97.3%	96%	95.1%	85.4%	98.3%	86.8%	84.8%	103%	104%	94.4	109%	92.4%	98%	108%	109%	102
CN(C)CCCN(Cc1ccccc1O)C(=S)Nc1ccc(Cl)cc1	112%	98.2%	78.8%	104%	95%	99.7%	77.5%	109%	106%	95%	93.5%	98.2%	110	111%	107%	106%	112%	89%	104
COc1ccc(C2C=C(c3ccc(Cl)c(Cl)c3)N=C3SC(C)=CN32)cc1 (stereo not drawn)	94.8%	99.6%	77.5%	92.8%	103%	95.7%	91%	82.8%	79.5%	9.84% (active)	18%	94%	102	91.3%	109%	86.8%	95.5%	105%	107
Cn1cnc([N+](=O)[O-])c1/C=C1\Oc2ccc(Cl)cc2C1=O	82.2%	98.9%	48.3%	98.2%	79.4%	78.1%	98.4%	33.7%	49.3%	20.7%	70.7%	72.5%	108	92.3%	96.2%	73.1%	86%	104%	100
COc1ccc(-c2nnc(COc3ccc(NC(=O)Nc4ccccc4)cc3F)o2)cc1	79.4%	91.1%	68.9%	101%	77.6%	83.6%	64%	61.2%	58.7%	36.1%	51.3%	96.1%	114	75.7%	99.1%	99.2%	2.7% (active)	82%	97.4
COc1cc(-c2nc3ccccc3[nH]2)ccc1OCc1nnc(-c2ccc(Br)cc2)o1	105%	85.8%	79.5%	130%	98.6%	95.5%	79.6%	67.9%	63.8%	-25.7% (active)	51.5%	75.7%	109	85.1%	108%	87.4%	110%	78.4%	92.5
C#Cc1ccc(-n2c(/C=C/c3cc(OC)c(OC)c(OC)c3)nc3ncccc3c2=O)cc1	-2.4% (active)	82.1%	45.8%	112%	60.5%	64.2%	24.5%	55.9%	65.2%	11.2%	40.9%	75.1%	120	63.4%	65.9%	56.3%	4.62% (active)	75.4%	54.6
Cc1nnc2c3nnc(-c4ccc(Cl)cc4)n3c3ccccc3n12	99.9%	97.7%	72.4%	92%	101%	93.2%	94.3%	90.3%	89.9%	77%	95%	98.1%	100	115%	92.5%	91.8%	104%	97.9%	107
CCOC(=O)CSC(=S)SCC(=O)OCC	96.7%	106%	102%	132%	109%	103%	121%	85.1%	96.6%	84.8%	95.4%	93%	107	97.4%	98.2%	117%	122%	106%	106
COc1ccc(N2CCN(c3nc(-c4ccccc4)c(C#N)c(=O)[nH]3)CC2)cc1	120%	96.7%	71.4%	115%	99%	98.6%	87.9%	80.1%	93.5%	89.7%	91.3%	102%	105	102%	96.6%	101%	103%	112%	98.9
CCn1nc(-c2ccc(C(=O)OC)cc2)nc2c(=O)n(C)c(=O)nc1-2	96.6%	76.6%	49.9%	85.7%	-53.4% (active)	63.7%	108%	83.9%	101%	7.67% (active)	61.2%	45.8%	105	14.1%	9.16% (active)	87.4%	25.7%	35.6%	70
O=C(NC1CCN(Cc2ccccc2)CC1)c1cc(-c2ccncc2)nc2ccc(Cl)cc12	44.1%	27.3%	11.9%	61.4%	19.9%	13.4%	11%	2.77% (active)	7.58% (active)	8.12% (active)	21.9%	18.4%	75.3	27.6%	53.1%	32.3%	15.5%	59.9%	11.2
O=C(OCc1ncc(-c2ccc(C(F)(F)F)cc2)c(NC2CCCCCC2)n1)c1c(F)c(F)c(F)c(F)c1F	54.6%	54.1%	28.3%	63.2%	27.8%	89.6%	102%	15.7%	79.1%	39.4%	-6.54% (active)	44.1%	88.3	49.4%	91.8%	63.7%	29.8%	65.3%	96.3
